# The list is not random: actives were taken first. Their share in the collection is about 0.41%.
# aGlu spleen mod: qHTS Assay for Inhibitors and Activators of Human alpha-Glucosidase From Spleen Homogenate; Potency, µM (series often up to 79.9 µM), for the others: top-dose activity change, negative = inhibition, actives largely listed as inhibitors; Lysosomal alpha-glucosidase (Homo sapiens), P10253; hit rate 0.006% among 240,000; human spleen homogenate, 4-MU-alpha-glucoside fluorescence;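 also: potency is read from the fitted curve at half-maximal effect; 0% = enzyme with vehicle and -100% = no enzyme basal signal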
#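 Compounds were titrated against alpha-glucosidase in spleen homogenate at pH 5.0, with 1 mM 4-methylumbelliferyl substrate for 40 min at 37 C. Reactions were quenched with pH 10 NaOH/glycine and fluorescence measured.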
# GLA spleen mod: qHTS Assay for Inhibitors and Activators of Human alpha-Galactosidase From Spleen Homogenate | hit rate 0.008% among 240,000 | human spleen homogenate, 4MU-alpha-Gal fluorescence, 40 min | AID 2107, 2009 | Potency, µM (titrated, usually from 80 µM), for the others: at the highest dose activity change, negative = inhibition, hits mostly inhibitors | Alpha-galactosidase A (Homo sapiens), P06280;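 also: potency is read from the fitted curve at half-maximal effect; 0% = enzyme with vehicle and -100% = no enzyme basal signal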
# Target sequence (P06280 32-429 limits assumed): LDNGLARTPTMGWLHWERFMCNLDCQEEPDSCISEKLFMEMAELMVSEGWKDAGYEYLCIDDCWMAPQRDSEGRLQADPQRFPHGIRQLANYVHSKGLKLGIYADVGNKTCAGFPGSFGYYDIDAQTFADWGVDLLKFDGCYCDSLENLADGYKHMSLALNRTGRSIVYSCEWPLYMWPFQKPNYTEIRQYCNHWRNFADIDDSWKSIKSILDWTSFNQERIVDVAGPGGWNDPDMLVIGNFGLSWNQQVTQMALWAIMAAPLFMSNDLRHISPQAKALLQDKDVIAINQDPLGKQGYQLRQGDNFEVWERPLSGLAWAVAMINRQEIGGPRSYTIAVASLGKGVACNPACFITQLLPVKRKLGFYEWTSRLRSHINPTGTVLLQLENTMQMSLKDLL
#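 Human spleen homogenate (1 ug) as enzyme source, 4-methylumbelliferyl-alpha-D-galactopyranoside 1 mM final, citrate/phosphate pH 5.0 with 0.01% Tween-20. Compounds 40 min at 37C, NaOH/glycine stop; fluorescence Ex 365/Em 440, Hill-fit AC50.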
# GAA inhib: qHTS Assay for Inhibitors of Human alpha-Glucosidase as a Potential Chaperone Treatment of Pompe Disease; Lysosomal alpha-glucosidase (Homo sapiens), P10253; purified human GAA, 4-MU-alpha-glucoside fluorescence; Potency, µM (top dose mostly 76.9 µM), without a hit: at the top dose activity change, negative = inhibition, usual class: inhibitors; hit rate 0.005% among 200,000;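 also: potency is read from the fitted curve at half-maximal effect; plate controls were uninhibited enzyme wells for no effect and no-enzyme background for full effect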
#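 Endpoint fluorogenic read: 20 min room-temperature reaction of 4 nM human alpha-glucosidase with 400 uM 4-methylumbelliferyl-alpha-D-pyranoside, pH 5.0, quenched with 1M NaOH/1M glycine pH 10. AC50 from Hill modeling.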
# GLA inh pH 4.5: qHTS Assay for Inhibitors of Human alpha-Galactosidase at pH 4.5; Alpha-galactosidase A (Homo sapiens), P06280; AID 1467, 2008; activity change, negative = inhibition, % at 105 µM; 230,000 tested, under 10 active; purified enzyme, 4-MU-alpha-Gal fluorescence, pH 4.5;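 also: 0% = full activity with enzyme and -100% = basal without enzyme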
# N370S GC mod: qHTS Assay for Inhibitors and Activators of N370S glucocerebrosidase as a Potential Chaperone Treatment of Gaucher Disease; N370S GC spleen homogenate, 4MU-glucoside fluorescence; AID 2101, 2009; Potency, µM (series often up to 59.4 µM), inactives show at the highest dose activity change, negative = inhibition, hits mostly inhibitors; Lysosomal acid glucosylceramidase (Homo sapiens), P04062; hit rate 0.092% among 330,000;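 also: potency is read from the fitted curve at half-maximal effect; 0% = full enzyme activity and -100% = no enzyme basal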
# GAA glycogen: qHTS Assay for Inhibitors and Activators of Human alpha-Glucosidase Cleavage of Glycogen; hit rate 0.38% among 300,000; AID 2100, 2009; Potency, µM (titrated, usually from 76.4 µM), for the others: top-dose activity change, negative = inhibition, usual class: inhibitors; Lysosomal alpha-glucosidase (Homo sapiens), P10253; recombinant GAA, glycogen substrate, Amplex Red glucose oxidase fluorescence;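 also: potency is read from the fitted curve at half-maximal effect; 0% = full enzyme reaction and -100% = no-enzyme basal signal; the screen sought inhibitors and activators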
#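 Recombinant human enzyme (4 nM); glycogen substrate; 37 C, 40 min, pH 5.0. Readout: coupled glucose oxidase/Amplex Red fluorescence.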
# An asterisk follows results filed as active; ? = inconclusive; nt = no result shown; [ ] = dose if it differs, or a comment. Calls follow the shape of the dose curve; as a rule, active = well fitted curve in the direction sought with a large enough effect; inconclusive = small, poorly fitted or top-dose-only effect, or another doubt; inactive = no such curve, though single readings can be large; an effect the other way counts as inactive or inconclusive.
SMILES,aGlu spleen mod,GLA spleen mod,GAA inhib,GLA inh pH 4.5,N370S GC mod,GAA glycogen
O=C1CC(Nc2ccccc2)C(=O)N1c1ccc(N2CCOCC2)cc1 (configuration not stated),-4.6%,9.3%,-8.1%,7.8,-24.4%,6.2%
CC[C@]1(O)C[C@@H]2CN(CCc3c([nH]c4ccccc34)[C@@](C(=O)OC)(c3cc4c(cc3OC)N(C)C3[C@]45CCN4CC=C[C@](CC)(C45)[C@@H](OC(C)=O)[C@]3(O)C(=O)OC)C2)C1 (some centres not stated),7.4%,8.5%,nt,nt,-7.0%,nt
COc1ccc(OC)c(Cc2nnc(CCC(=O)NCc3ccc(C)s3)o2)c1,-3.1%,-3.0%,3.4%,2.5,6.7%,10µM*
COc1ccc(Cn2c(C)nnc2-c2cnn(C)c2N)cc1,?,28.2µM*,4.8%,12.4,5.1%,-0.7%
Clc1ccccc1-c1nccc(NCc2ccccc2)n1,2.9%,-0.1%,nt,nt,3.55µM*,nt
CCOc1ccc(Nc2nc(C)c(NC(=O)c3cccc(F)c3)c(Nc3ccc(OCC)cc3)n2)cc1,nt,nt,nt,nt,nt,-15.2%[76.3 µM]
CC(C)(C)NC(=S)Nc1ccc(Nc2ccccc2)cc1,?,0.2%,-7.8%,-6.9,16.3%,14µM*
Nc1nc(-c2ccccc2)c(N=Nc2ccccc2Cl)s1,-7.4%,-4.2%,-7.6%,-6.5,10µM*,2.7%
CC(=O)Oc1ccc2c(=O)c(Oc3ccccc3)c(C)oc2c1OC(C)=O,-9.0%,-1.7%,-0.7%,-8.2,6.6%,3.55µM*
N#Cc1cc2nc(O)c(O)nc2cc1[N+](=O)[O-],-5.5%,6.7%,nt,-1.5,nt,nt
Cc1ccc(C(=O)NNc2cc(N3CCCC3)nc(N3CCCC3)n2)cc1,-0.1%,10.9%,5.5%,6.4,-1.4%,28.2µM*
C/C=C/c1cc(CN2CCN(c3ccccc3)CC2)c(O)c(OC)c1,1.2%,3.3%,6.0%,-11.0,-8.4%,?
Cc1cc(C)cc(N2C(N)=NC(N)=NC2c2ccccc2F)c1 (configuration not stated),nt,nt,nt,nt,15.8µM*,-12.1%
CCCCCN1C(C(=O)c2ccccc2)=C(NC(=O)c2ccc(OC)cc2)c2ccccc2S1(=O)=O,nt,nt,nt,nt,nt,3.0%[76.3 µM]
O=C(O)c1cc(NCc2c(F)cccc2Cl)ccc1N1CCOCC1,-6.6%,-0.1%,2.8%,2.2,24.0%,7.08µM*
Cc1ccc(NC(=O)CSc2nnc(C)c(=O)[nH]2)cc1,nt,nt,nt,nt,nt,-7.4%[76.3 µM]
CCN(CC)c1ccc(/C=N/Nc2ccccc2)c(O)c1,5.6%,-1.1%,-10.3%,-10.5,2.3%,17.6µM*
C/C(=N\NC(=S)Nc1ccccc1)C1Cc2ccccc2C(=O)O1 (configuration not stated),2.3%,-4.5%,nt,-13.8,11.1%,15.8µM*
COc1cccc([C@@H]2Oc3ccc(Br)cc3C[C@H]2OC(=O)Nc2ccc(OC(F)F)cc2)c1,0.0%,-25.1%,nt,-11.0,-9.4%,nt
COc1ccc(CCN2C(=O)CC(Nc3ccc(N4CCOCC4)cc3)C2=O)cc1OC (configuration not stated),-4.8%,0.5%,-1.4%,8.2,-9.0%,15.7µM*
NC(=O)c1ccc(N2CCN(c3ccc(O)cc3)CC2)c([N+](=O)[O-])c1,-3.2%,0.1%,9.8%,5.1,-9.3%,5.01µM*
COc1ccc(S(=O)(=O)Nc2c(C(=O)O)[nH]c3ccc(OC)cc23)c(OC)c1,nt,nt,nt,nt,0.4%,?
CCOc1cc(/C=C2/NC(=O)N(Cc3ccccc3F)C2=O)ccc1O,-17.3%,5.3%,1.2%,-7.9,-5.6%,5.62µM*
COc1ccccc1CNc1ccnc(-c2ccccc2Cl)n1,-4.8%,-3.7%,nt,nt,?,nt
COc1ccc(N(CC(=O)Nc2cccc(C)c2C)S(=O)(=O)c2c(C)[nH]c(=O)[nH]c2=O)cc1,1.1%,10.4%,nt,0.6,1.6%,4.2%
SMILES,aGlu spleen mod,GLA spleen mod,GAA inhib,GLA inh pH 4.5,N370S GC mod,GAA glycogen
C=C(C)C(=O)OCCOCC,2.6%,0.3%,nt,nt,-17.3%,nt
CCOC(=O)NC1(Nc2ccc(Cl)cn2)Oc2ccccc2O1,-2.9%,1.8%,2.8%,-2.8,-1.9%,22.2µM*
CC(C)c1ccc(NC(=O)c2cc3c(s2)-c2ccccc2SC3)cc1,nt,nt,nt,nt,nt,10.0%[76.3 µM]
COc1cc(-c2nc(Cn3nnc(C(=O)Nc4ccccc4)c3C)c(C)o2)cc(OC)c1OC,nt,nt,nt,nt,nt,-3.5%[76.3 µM]
COc1ccc(NC(=S)N(CCCN2CCOCC2)Cc2cn(C)c3ccccc23)cc1OC,-15.0%,3.5%,0.1%,-19.8,?,?
C[C@H]1Cc2c(COc3ccccc3)nc3c(c2CO1)CN(S(=O)(=O)c1ccc(C#N)cc1)CC3,-1.6%[17.4 µM],-2.8%[17.5 µM],nt,8.3,-1.4%[12.8 µM],nt
CCOc1cccc(CNc2ccc(O)cc2)c1OCc1ccccc1Cl,-2.2%,4.9%,-1.2%,-2.7,7.6%,6.31µM*
Cc1cc(O)ccc1Nc1nc(-c2cccs2)cs1,-1.8%,-15.8%,2.8%,-1.5,-10.1%,31.6µM*
CCCCCC1(C)NC(=S)N(c2ccccc2)N1 (configuration not stated),-2.2%,-0.2%,-4.3%,-3.4,-5.2%,35.5µM*
CCOC(=O)N1CCN(C(=O)CN(c2cccc(Cl)c2C)S(=O)(=O)c2ccc(C)cc2)CC1,nt,nt,nt,nt,nt,-7.9%[76.3 µM]
N#C/C(=C\c1cc(Cl)cc(Cl)c1)c1cccnc1,4.2%,-2.0%,nt,nt,-7.9%,nt
CO[C@H]1COC(=O)C/C=C\[C@@H](C)COC(=O)[C@H]2CCCN2C(=O)C/C=C\[C@H]1C,1.7%[17.4 µM],-5.1%[17.5 µM],nt,nt,4.9%[12.8 µM],nt
C=CCOC(=O)N[C@@H](c1ccc(Br)cc1)C(C(C)=O)C(C)=O,-12.2%,-9.4%,nt,-4.6,-0.9%,nt
Cc1ccc(S(=O)(=O)N2CCN(C(=O)N(c3ccccc3)c3ccccc3)CC2)cc1,-27.0%,-16.7%,25.1µM*,-0.5,nt,?
FC(F)(F)c1ccc2c(c1)NCC1CCCN21 (configuration not stated),5.0%,8.2%,2.9%,4.7,2.6%,6.31µM*
Cc1ccc2c(C(=O)CNc3nncs3)c(C)[nH]c2c1,1.8%,-3.9%,1.7%,5.0,-12.3%,28µM*
Cc1cc(NC(=O)CN2CCN(S(=O)(=O)c3ccc(Cl)cc3)CC2)no1,-4.1%,0.9%,-6.4%,2.3,-3.4%,0.6%

# Bioassay records from PubChem BioAssay.
